Among the data in PubChem BioAssay (NCI) are growth values, retold here.

Holding throughout (experiment): NCI-60 one-dose screen, 48 h (100 = growth as untreated, 0 = no growth, -100 = all killed)
Common to all, as to conditions: 10 µM unless noted

Experiment [1] has as its system HCT-15 colon.
The subject of experiment [2] is HT29 colon.
Experiment [3] has as its system SNB-75 CNS.
Experiment [4] relates to SNB-19 CNS.
Experiment [5] relates to U251 CNS.
Experiment [6] has as its system PC-3 prostate.
The test system of experiment [7] is SK-MEL-5 melanoma.
The test system of experiment [8] is UACC-62 melanoma.
In experiment [9] the test system is LOX IMVI melanoma.
The test system of experiment [10] is SK-MEL-28 melanoma.

About 83,000 compounds went through this panel and 20% of them were active in at least one assay; those are over-represented in the sample as a whole.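 Method: cells in 96-well plates; compound added at one concentration; 48 h incubation; percent growth measured; values under 10 scored active.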 A number with no mark means an inactive call. Active and inactive are the calls of the source.

With `NC(N)=N/N=C/c1ccc([N+](=O)[O-])cc1`, the growth was 105% in experiment [1]; 105% in experiment [2]; 83.4% in experiment [3]; 109% in experiment [4]; 105% in experiment [5]; 94.5% in [6]. Moreover, the growth was 100% in experiment [7], 91.6% in experiment [8], 96% in experiment [9] and 109% in [10].
For `CCN(CC)C(=O)C1CCN(C(=O)c2ccccc2)CC1`, the growth is 104% in experiment [1]; 104% in [2]; 94% in experiment [3]; 100% in experiment [4]; 101% in experiment [5]; 96.9% in experiment [6]. Also, the growth in experiment [7] was 101%; in [8], 97.2%; in experiment [9], 96.7%; in experiment [10], 107%.
Consider `COc1cc(/C=C/C(=O)c2c(C)[n+]([O-])c3ccccc3[n+]2[O-])ccc1O`, for which the growth in [1] was 93.5%; in [2], 161%; in [3] it was 162%; in experiment [4], 111%; in [5], 90.8%; in [6], 90.6%. For the same compound, the growth in experiment [7] is 81.6%; in experiment [8], 110%; in [9], 92.6%; in experiment [10] it was 117%.
For `CCCCNc1cc(C(=O)O)cc(S(N)(=O)=O)c1Oc1ccccc1`, the growth in [1] was 108%; in experiment [2], 112%; in experiment [3] it was 90.4%; in experiment [4] it was 106%; in experiment [5] it was 99.8%; in experiment [6], 95.7%. In addition, the growth in experiment [7] was 95.3%; in [8], 101%; in experiment [9], 93.5%; in [10] it was 109%.
For `COc1ccccc1N1CCN(CC(O)COc2c(Br)c(Br)c(Br)c3c2OC(C)(C)C3)CC1` (stereo not given), the growth is 24.6% in [1]; 5.44% (active) in experiment [2]; 71% in experiment [3]; 60.8% in [4]; 52.7% in experiment [5]; 18.9% in [6]. Moreover, the growth in [7] was 7.43% (active); in experiment [8], 56.6%; in [9], 18.5%; in [10], 90.4%.
For `CCCCOc1c(N)cc(Cl)cc1C(=O)OCCN(CC)CC`, the growth in experiment [1] was 111%; in experiment [2], 74.8%; in [3] it was 101%; in experiment [4] it was 101%; in experiment [5] it was 90.1%; in experiment [6], 80.9%. The growth in [7] was 102%; in experiment [8], 96.7%; in experiment [9] it was 103%; in experiment [10], 114%.
Consider `COc1cc(NC(C)CCCN2C(=O)c3ccccc3C2=O)c2ncccc2c1OC` (stereo not given), for which the growth in experiment [1] was 94.1%; in experiment [2] it was 101%; in experiment [3], 84.8%; in experiment [4], 94.1%; in experiment [5], 107%; in experiment [6], 71.3%. The growth in [7] is 84.3%; in experiment [8], 90.1%; in [9], 79.2%; in experiment [10], 105%.
Consider `CCOC(=O)C1CN(Cc2ccccc2)C(=O)C1=O` (stereo not given), for which the growth in experiment [1] was 86.2%; in experiment [2] it was 115%; in [3], 76.1%; in experiment [4] it was 101%; in [5], 111%; in experiment [6], 91.8%. Besides, the growth in [7] is 106%; in experiment [8], 103%; in experiment [9], 104%; in experiment [10] it was 101%.
Turning to `CC(Cl)(CCl)CS(=O)(=O)c1ccc(Cl)cc1` (stereo not given), the growth in experiment [1] was 105%; in experiment [2], 103%; in experiment [3], 103%; in experiment [4], 101%; in [5], 94.4%; in experiment [6], 97.7%. Further, the growth in [7] is 100%; in [8], 99.8%; in experiment [9], 101%; in experiment [10], 117%.
Turning to `C#CCn1c(-c2cc(OC)c(OC)cc2Br)nc(-c2ccccc2)c1-c1ccccc1`, the growth in [1] is 29.7%; in experiment [2], 9% (active); in [3], 43.1%; in experiment [4] it was 55%; in [5], 45.4%; in experiment [6], 25.2%. Further, the growth is 12.4% in experiment [7], 40% in [8], 34.9% in experiment [9] and 69.8% in experiment [10].
In the case of `Cc1cc(NCCN(C(C)C)C(C)C)nc(/N=C(\N)Nc2ccc(Cl)c(C(F)(F)F)c2)n1`, the growth was -56.2% (active) in experiment [1]; -86.6% (active) in experiment [2]; -100% (active) in [3]; -83.3% (active) in experiment [4]; -84.4% (active) in [5]; -94% (active) in experiment [6]. Besides, the growth in experiment [7] is -91.5% (active); in experiment [8] it was -91.6% (active); in experiment [9], -70.6% (active); in experiment [10] it was -87.2% (active).
`COc1ccc(CNc2nc3ccccc3c3c(=O)c4ccccc4sc23)cc1OC`: the growth in experiment [1] is 90.2%; in experiment [2], 73%; in [3], 21.8%; in experiment [4] it was 86.5%; in [5], 79.8%; in experiment [6], 72.9%. For the same compound, the growth in experiment [7] is 78%; in experiment [8], 68.8%; in experiment [9], 82.7%; in [10], 93.3%.
Regarding `COc1ccc(SC2c3ccc(O)cc3Oc3nc(N)c(C#N)c(N)c32)cc1` (stereo not given), the growth is 85% in experiment [1]; 101% in [2]; 84.7% in experiment [3]; 78.6% in experiment [4]; 60.9% in experiment [5]; 56.1% in experiment [6]. The growth in experiment [7] was 55.7%; in experiment [8] it was 105%; in experiment [9] it was 33.7%; in [10], 106%.
With `Nc1nc(Nc2ccc(OCc3cccc(F)c3)cc2)c2c(n1)[nH]c1ccc(O)cc12`, the growth in experiment [1] is -8.62% (active); in [2] it was -84.2% (active); in experiment [3] it was -63.5% (active); in experiment [4] it was 12.3%; in [5], -91% (active); in experiment [6], 4.64% (active). Further, the growth was -78.1% (active) in [7], -75.1% (active) in [8], -96% (active) in [9] and -67.4% (active) in experiment [10].
For the compound `CC1=C2C(=C[C@@](C)(CO)[C@@H]2OC(=O)N(C)CCN(C)C(=O)OC(C)(C)C)C(=O)[C@](C)(O)C12CC2`, the growth in [1] is 21%; in experiment [2], 6.33% (active); in experiment [3], 79.9%; in experiment [4], 72.3%; in experiment [5], 22.6%; in [6], 47.7%. In addition, the growth was 76.7% in experiment [7], 84.2% in experiment [8], 61.8% in [9] and 82.3% in experiment [10].
Regarding `COc1cc(Nc2ncccc2C(=O)Nc2nc3ccc(F)cc3s2)cc(OC)c1OC`, the growth was 76.2% in experiment [1]; 79.1% in experiment [2]; 73.5% in experiment [3]; 89% in experiment [4]; 58.5% in experiment [5]; 39.2% in [6]. The growth is 63.9% in experiment [7], 24.4% in [8], 57.3% in experiment [9] and 84% in experiment [10].
Turning to `COc1ccc(OC)c(NCC(=O)n2nc(/C=C\c3ccc(O)c(OC)c3)cc2/C=C\c2ccc(O)c(OC)c2)c1`, the growth in experiment [1] was 17.5%; in experiment [2] it was -70.2% (active); in [3], 25.5%; in [4], 16.7%; in experiment [5], 4.56% (active); in [6], 23.2%. The growth in experiment [7] is 9.05% (active); in experiment [8] it was 15.8%; in [9] it was 9.71% (active); in experiment [10], 21.2%.
Regarding `CCCCCCCCCCCC(=O)OCCNC(=O)C[n+]1ccccc1`, the growth is 110% in experiment [1]; 93.7% in experiment [2]; 96.5% in experiment [3]; 102% in [4]; 101% in [5]; 92.5% in [6]. Also, the growth in experiment [7] is 100%; in experiment [8], 104%; in experiment [9], 106%; in experiment [10] it was 109%.
Regarding `Cc1nc(N)nc(SCc2ccccc2)c1Br`, the growth was 102% in experiment [1]; 92.8% in experiment [2]; 87.3% in [3]; 99.3% in [4]; 85.4% in [5]; 83.8% in [6]. The growth in [7] was 88.4%; in [8], 75.8%; in experiment [9], 95.7%; in [10], 106%.
`COc1ccc(-c2nn(-c3ccc(NC(=O)c4cc(C(F)(F)F)cc(C(F)(F)F)c4)cc3)cc2-c2ccncc2)cc1Cl`: the growth was 46% in [1]; 53.7% in [2]; 72.5% in experiment [3]; 85.7% in experiment [4]; 52.7% in experiment [5]; 45.1% in experiment [6]. In addition, the growth in [7] was 69.1%; in experiment [8], 55.6%; in [9] it was 46.4%; in [10] it was 79.9%.
For `Cc1ccc(=O)n(-c2ccc(Br)cc2F)c1`, the growth was 105% in experiment [1]; 107% in [2]; 74.9% in [3]; 105% in experiment [4]; 98.1% in [5]; 91.4% in experiment [6]. For the same compound, the growth was 97.3% in experiment [7], 101% in [8], 94.5% in experiment [9] and 108% in [10].
As to `COc1cc(NC(=O)C#Cc2ccccc2)c(OC)cc1Cl`, the growth in [1] is 20.6%; in [2], 29.3%; in [3], 65.8%; in experiment [4], 40.7%; in experiment [5], 39.5%; in [6], 38.1%. The growth is 30.1% in [7], 36.8% in experiment [8], 17.2% in experiment [9] and 84.2% in experiment [10].
As to `COc1ccc(Cl)cc1NC(=O)c1cc2c(n1C)-c1nc(NC(=O)C(C)(C)C)sc1CC2`, the growth is 89.4% in experiment [1]; 79.2% in [2]; 83.1% in experiment [3]; 106% in [4]; 88.4% in [5]; 71.7% in experiment [6]. The growth in experiment [7] is 79.7%; in [8], 87.7%; in experiment [9], 93.9%; in experiment [10], 92.4%.
With `C[C@]12O[C@H]1[C@H](O)c1c(cc(O)c3c1C(=O)c1cccc(O)c1-3)C2=O`, the growth in [1] is 103%; in experiment [2], 92.9%; in [3], 86.3%; in experiment [4] it was 104%; in experiment [5], 97.6%; in experiment [6] it was 87.3%. The growth was 97.7% in [7], 88.2% in experiment [8], 87.8% in experiment [9] and 107% in experiment [10].
As for `O=S(=O)(Nc1cccc2cc(OS(=O)(=O)c3ccccc3)ccc12)c1ccccc1`, the growth is 34.4% in [1]; 19.2% in experiment [2]; 49.6% in experiment [3]; 78.2% in [4]; 48.5% in experiment [5]; 59% in [6]. Further, the growth in experiment [7] is 53.4%; in experiment [8], 61%; in experiment [9] it was 55.4%; in experiment [10] it was 66.4%.
With `FC(F)(F)c1cn(CCN2CCOCC2)c2ncnc(Cl)c12`, the growth in experiment [1] is 14.9%; in experiment [2], 72.7%; in [3] it was 78.1%; in [4], 22.5%; in experiment [5], 71.2%; in experiment [6], 28.1%. In addition, the growth is 42.5% in experiment [7], 53.2% in experiment [8], -63.9% (active) in experiment [9] and 72.4% in experiment [10].
For the compound `O=C(Nc1cccc([N+](=O)[O-])c1)Nc1cccc([N+](=O)[O-])c1`, the growth is 24.6% in experiment [1]; 40.9% in experiment [2]; 107% in experiment [3]; 52% in experiment [4]; 50.8% in experiment [5]; 12.7% in experiment [6]. The growth in [7] was 55%; in experiment [8] it was 29.9%; in [9] it was 51.3%; in experiment [10], 60.3%.
